Common to all, as to test: NCI-60 one-dose screen, 48 h (100 = growth as untreated, 0 = no growth, -100 = all killed)
Holding throughout (conditions): 10 µM unless noted

The test system of assay [1] is BT-549 breast.
Assay [2] deals with MDA-MB-435 melanoma.
Assay [3] deals with SW-620 colon.
Assay [4] concerns MCF7 breast.
For assay [5], the system named is HCT-116 colon.
In assay [6] the test system is KM12 colon.
Assay [7] has as its system HCC-2998 colon.

The panel holds about 83,000 compounds, 20% with a hit somewhere; the sample as a whole holds those more often.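 Growth was measured after 48 h exposure to one concentration of compound in 96-well plates. Values under 10 count as active.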 Values without a mark were called inactive. The source made the active and inactive calls.

As to `COc1ccc(CNS(=O)(=O)/N=C2\NC(=O)NC2=C(Cl)Cl)cc1`, the growth in assay [1] was -8.05% (active); in assay [2], -3.14% (active); in assay [3], 27.2%; in assay [4] it was 18.2%; in assay [5] it was 6.95% (active); in assay [6], 17.1%.

Turning to `CCOC(=O)c1c(NC(=O)c2cccc(C(F)(F)F)c2)sc2cc(O)ccc12`, the growth in assay [1] was 89.7%; in assay [2] it was 104%; in assay [3], 103%; in assay [4] it was 46.6%; in assay [5], 91.7%; in assay [6], 95.5%.

Turning to `N/C(=N\c1nc2c(Cl)cc(Cl)cc2s1)C(Cl)(Cl)Cl`, the growth in assay [1] was 110%; in assay [2], 75.6%; in assay [3] it was 60.6%; in assay [4] it was 24.8%; in assay [5] it was 51%; in assay [7] it was -1.09% (active). In addition, in assay [6], the growth is 1.36% (active).

On to `COc1ccc(Cc2nn(CC(=O)N/N=C/c3ccc(Cl)cc3)c(=O)c3c(C)noc23)cc1`, for which the growth is 93.9% in assay [1]; 94.5% in assay [2]; 69% in assay [3]; 83.5% in assay [4]; 36.4% in assay [5]; 85.9% in assay [6].

In the case of `Cc1ccc2c(n1)C(=O)C(Cl)=C(Nc1cccc(C(C)C)c1)C2=O`, the growth in assay [1] was 58.7%; in assay [2], -70.6% (active); in assay [3], 28.3%; in assay [4], -56.7% (active); in assay [5], 13.1%; in assay [6], 80%.

Turning to `O=C(N/N=C/c1ccc(Cl)s1)c1[nH]c2ccc(Br)cc2c1-c1ccccc1`, the growth in assay [1] is -18.1% (active); in assay [2], -8.88% (active); in assay [3], 25%; in assay [4], 7.95% (active); in assay [5], -27.5% (active); in assay [7], 19.9%. Also, the growth in assay [6] was 10.5%.

Take `CCOC(=O)c1c(Nc2ccccc2)nn2c(N)c(C#N)c(-c3ccccc3)nc12`: the growth in assay [1] is 95%; in assay [2], 75.3%; in assay [3], 81.6%; in assay [4] it was 60.1%; in assay [5], 78.3%; in assay [7] it was 97%. For the same molecule, in assay [6], the growth is 77.7%.

Regarding `CC1=C(C)C(=O)C(Nc2ccccc2)=C(Cl)C1=O`, the growth is 114% in assay [1]; 102% in assay [2]; 96.5% in assay [3]; 90.7% in assay [4]; 79.1% in assay [5]; 78.3% in assay [6].

`CN(C)c1ccc(/C=c2\sc3nc4ccccc4n3c2=O)cc1`: the growth was 118% in assay [1]; 101% in assay [2]; 102% in assay [3]; 70.3% in assay [4]; 105% in assay [5]; 107% in assay [7]. The growth in assay [6] is 104%.

Consider `O=C1[C@H]2Cc3c([nH]c4ccccc34)[C@@H](c3ccc(Br)cc3)N2C(=O)CN1C1CCN(Cc2ccccc2)CC1`, for which the growth was 93.4% in assay [1]; 36.9% in assay [2]; 33.5% in assay [3]; 6.48% (active) in assay [4]; 9.04% (active) in assay [5]; 36.7% in assay [6].

Regarding `C=C1CC[C@H]2[C@@](C)(CCC3OC(c4ccc(OCc5cn(C6CC(OC(C)=O)C(OC(C)=O)C(COC(C)=O)O6)nn5)cc4)OC[C@]32C)[C@@H]1/C=C/C1=CCOC1=O` (stereo partly drawn), the growth was 61.2% in assay [1]; 85.4% in assay [2]; 96.1% in assay [3]; 44.4% in assay [4]; 48.3% in assay [5]; 100% in assay [7]. In assay [6], the growth is 86.3%.

As to `O=C(N/N=C/c1cccs1)c1[nH]c2ccc(Br)cc2c1-c1ccccc1`, the growth in assay [1] was -14.2% (active); in assay [2], -26.1% (active); in assay [3] it was 22.8%; in assay [4], 8.78% (active); in assay [5] it was -33.7% (active); in assay [7], 24.1%. Also, the growth in assay [6] is 6.37% (active).

Take `Cc1nc2cnc(N)c(C#Cc3cncc(C(=O)Nc4ccc(Cl)c(C(F)(F)F)c4)c3)c2nc1C`: the growth in assay [1] was 86.7%; in assay [2] it was 41%; in assay [3], -18.9% (active); in assay [4] it was -67.5% (active); in assay [5], 15.4%; in assay [7], 60.4%. Also, the growth in assay [6] is 3.01% (active).

With `CCN1C(=S)N(c2ccccc2)C2NC(=O)N(/N=C/C=C/c3ccccc3OC)C21` (stereo not drawn), the growth in assay [1] is 94.5%; in assay [2] it was 52.6%; in assay [3] it was 90.4%; in assay [4], 62.9%; in assay [5], 88%; in assay [7], 130%. The growth in assay [6] is 88.3%.

Turning to `O=[N+]([O-])c1ccc(O)c2ncccc12`, the growth in assay [1] is 61.4%; in assay [2] it was 40%; in assay [3], 25.7%; in assay [4], 9.13% (active); in assay [5], 21.4%; in assay [7] it was 44.5%. In assay [6], the growth is 22.2%.

Regarding `CCOC(=O)c1sc(N)c(C(=O)OCC)c1C`, the growth in assay [1] is 59.9%; in assay [2], 81.2%; in assay [3] it was 71.6%; in assay [4] it was 57.9%; in assay [5], 52.8%; in assay [6], 69.1%.

For the molecule `N#Cc1c(-c2ccc(Cl)cc2)nc(SCc2ccccc2)nc1N1CCNCC1`, the growth was 90.5% in assay [1]; 71.4% in assay [2]; -50.2% (active) in assay [3]; 8.71% (active) in assay [4]; -74.3% (active) in assay [5]; -37.3% (active) in assay [7]. Also, the growth in assay [6] was 39.6%.

Regarding `COC(=O)C1CCCN(S(=O)(=O)/N=C2\NC(=O)NC2=C(Cl)Cl)C1` (stereo not drawn), the growth in assay [1] is 118%; in assay [2], 111%; in assay [3], 85.8%; in assay [5] it was 97.8%; in assay [7] it was 111%; in assay [6] it was 4.95% (active).
